IL-1B inflam inh: blocks inflammasome-driven IL-1 beta release | activity change, % at 57.5 µM | AID 743279 | 360,000 tested, 4.7% active | THP-1 LPS/ATP IL-1B secretion, AlphaLISA, 16 h; stronger effect = lower value; in the data active = activity change below about -50%; inconclusive = mostly about -30% to -49%
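Secreted IL-1B measured by AlphaLISA bead assay after 16 h compound exposure of THP-1 cells; compounds (final up to 57.5 uM) added 1 h before LPS (250 ng/mL) and ATP (1.25 mM) stimulation; lower signal means less secretion.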
HT1080NT lethal: kills 2HG-producing HT-1080-NT fibrosarcoma cells. HT-1080-NT fibrosarcoma viability, CellTiter-Glo ATP luminescence, 48 h. Potency, µM (titrated, usually from 46.1 µM), for the others: at the top dose activity, negative = less viability, usual class: cytotoxic. 360,000 tested, 1.6% active. AID 686970;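 also: NT is the 2HG producing partner of a matched IDH1 knockdown line; potency is read from the fitted curve at half-maximal effect; 0% = DMSO-treated cells and -100% = media-only wells without cells; nearly all actives have a fitted effect of over 55% in size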
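Luminescent CellTiter-Glo readout after 48 hours of compound exposure at 37 degrees C defined viability of HT-1080-NT cells. Activity was normalized to DMSO wells and cell-free media wells; concentration-response curves were fitted and assigned curve classes.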
DT40 TDP1 no CPT: qHTS for Inhibitors of human tyrosyl-DNA phosphodiesterase 1 (TDP1): qHTS in cells in absence of CPT; DT40 Tdp1-/- hTDP1 cells, no CPT, ATP luminescence, 48 h; Potency, µM (top dose mostly 46.2 µM), inactives show at the highest dose activity change, negative = growth inhibition, usual class: inhibitors; 420,000 tested, 15% active; AID 686978, 2013; also: potency is read from the fitted curve at half-maximal effect; nearly all actives have a fitted effect of over 55% in size
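Chicken DT40 Tdp1-/- cells complemented with human TDP1, screened without camptothecin (DMSO vehicle only), 400 cells/well. Compounds pin-transferred, cells incubated at 37 °C for at least 48 hr. Growth read as ATP-dependent luminescence (CellTiter-Glo, 30 min at RT).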
HT1080 IDH1KD tx: HT-1080 IDH1 knockdown cell toxicity (counter line). HT-1080 IDH1 knockdown viability, ATP luminescence, 48 h. 360,000 tested, 2% active. Potency, µM (doses to about 46.1 µM), without a hit: top-dose activity, negative = toxicity, most hits filed as cytotoxic;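 also: potency is read from the fitted curve at half-maximal effect; 0% = DMSO wells and -100% = cell-free medium wells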
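After a 2 h attachment period, IDH1KD HT-1080 cells took pin-transferred compound for 48 h at 37 °C; ATP-based luminescence after 10 min room-temperature reagent incubation reported viability.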
TDP1 cell CPT: growth inhibition of DT40 Tdp1-/-;hTDP1 cells with camptothecin (screen for TDP1 inhibitors). chicken DT40 Tdp1-/-;hTDP1 cells + 20 nM CPT, ATP luminescence, 48 h. Potency, µM (top dose mostly 46.2 µM), inactives show at the highest dose activity change, negative = growth inhibition, hits mostly inhibitors. 420,000 tested, 12% active. AID 686979; also: potency is read from the fitted curve at half-maximal effect; nearly all actives have a fitted effect of over 55% in size
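Cell growth measured by CellTiter-Glo luminescence after a minimum 48 h, 37 C compound exposure with 20 nM CPT in Tdp1-knockout DT40 cells stably expressing hTDP1, seeded 400/well; qHTS titration format.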
Starred values were filed as active, the others as inactive; ? = inconclusive; . = no result shown; [ ] = dose if it differs, or a comment. This is a sample that favours compounds with a hit; in the whole collection about 19% have one here. Unless noted, calls follow the shape of the dose curve; as a rule, active = well fitted curve in the direction sought with a large enough effect; inconclusive = small, poorly fitted or top-dose-only effect, or another doubt; inactive = no such curve, though single readings can be large; an effect the other way counts as inactive or inconclusive. Unless noted, % is scaled to controls: 0 for no effect and ±100 for the full control effect.

SMILES | IL-1B inflam inh | HT1080NT lethal | DT40 TDP1 no CPT | HT1080 IDH1KD tx | TDP1 cell CPT
Cc1n[nH]c(=O)nc1N1CCN(c2ccccc2)CC1 | -16 | 15% | 1% | 11% | 1%
CCc1nnc2c(N3CCN(c4cccc(C)c4)C(C)C3)nc3ccccc3n12 (centres undefined) | . | . | ? | . | 21µM*
Cc1nc(-c2ccc(F)cc2)c(CC(=O)N(C)CC(=O)Nc2ccccc2Cl)s1 | 0 | 0% | ? | -12% | ?
O=S(=O)(c1ccccc1)N1CCC2(CC1)CN(Cc1ccccc1)C2 | . | . | ? | . | -6%
CC(C)C[C@H]1CNC(=S)N1CC1CCN(CCC23CC4CC(CC(C4)C2)C3)CC1 | -50* | 9% | 16µM* | 1% | ?
CCCCc1nn2c(=O)cc(COC(=O)c3ccc4c(c3)OCO4)nc2s1 | . | . | -2% | . | -16%
CC1CCN(c2ccccc2NC(=O)c2cc([N+](=O)[O-])ccc2N2CCOCC2)CC1 | -8 | 1% | 16µM* | -2% | ?
COc1cc(CC2COC(=O)C2(O)Cc2ccc(O)c(OC)c2)ccc1O (centres undefined) | 40 | -1% | 9.2µM* | -19% | 12µM*
CSc1cccc(NC(=O)Cn2c3ncccc3c(=O)n2-c2ccc(C)cc2)c1 | . | . | 16µM* | . | ?
COc1cc(/C=C/[N+](=O)[O-])ccc1OCc1cccc(C(=O)O)c1 | -97* | ? | 16µM* | ? | 16µM*
Cc1ccc(-c2nc(Cn3c(SCc4ccc(F)cc4)nc4cccnc43)c(C)o2)cc1 | . | . | 0.82µM* | . | 0.73µM*
COc1cc(C(=O)Oc2ccccc2/C=N/NC(=O)c2ccc(C)cc2)cc(OC)c1OC | 91 | ? | 0.65µM* | ? | 1µM*
O=C(c1cc2nc(-c3ccccc3)cc(C(F)(F)F)n2n1)N1CCCC1 | -28 | -1% | 3% | 2% | -18%
CCN(CC)CCNC(=O)c1ccc2c(=O)n3nc(Nc4cccc(Cl)c4C)sc3nc2c1 | . | . | 2.6µM* | . | 4.6µM*
CCCSc1ccc(C(=O)Nc2ccc(Cl)cc2)cn1 | -8 | -10% | -27% | -13% | -26%
O=C(CNC(=O)c1ccco1)N=Nc1c(O)n(CCc2ccccc2)c2ccccc12 | 128 | 4.1µM* | 3.7µM* | 1.8µM* | 5.2µM*
Cc1ccccc1S(=O)(=O)/N=C(/c1ccccc1)N1CCOCC1 | 16 | 3% | ? | 17% | ?
CCOc1ccc(NC(=O)CSc2nnc(NC(=O)C3CC3)s2)cc1 | 0 | 1% | -3% | 15% | -8%
CCCNC(=O)C1(C)CCN1C(=O)Cc1ccc(C(C)(C)C)cc1 (centres undefined) | 42 | 1% | 15µM* | -2% | ?
Cn1nnnc1SCCNS(=O)(=O)c1ccccc1 | 0 | 24% | -22% | 25% | -4%
CC(=O)c1cn(CC(=O)NCc2ccc3c(c2)OCO3)c2ccccc12 | 14 | ? | 13µM* | -25% | 13µM*
Cc1c(CCNC(=O)c2ccco2)sc2nc(-c3ccc(F)cc3)nn12 | . | . | 23µM* | . | 21µM*
CN1CCN(CCCNC(=O)C2CC(=O)N(C3CCCCC3)C2)CC1 (centres undefined) | 17 | 3% | 7% | 4% | 6%
CC(CCc1ccc(O)cc1)NCc1ccc(Br)cc1 (centres undefined) | -11 | ? | 16µM* | ? | 12µM*
COC(=O)c1cc(=O)n(Cc2ccco2)c(=Nc2ccc(F)c(Cl)c2)s1 | -105* | ? | 13µM* | ? | 16µM*
SMILES | IL-1B inflam inh | HT1080NT lethal | DT40 TDP1 no CPT | HT1080 IDH1KD tx | TDP1 cell CPT
N#CC1=C(N)Oc2ccc3ccc(O)cc3c2C1c1cccnc1 (centres undefined) | 40 | 7% | -17% | -17% | -6%
Cc1ccc(S(=O)(=O)N2[C@H](CC(=O)c3ccccc3)OC[C@@H]2C(C)C)cc1 | 1 | -17% | ? | -18% | ?
COC(=O)c1cccc(Nc2nc(-c3cccnc3)nc3ccccc23)c1 | -22 | -10% | 9.2µM* | -12% | ?
O=S(=O)(c1ccccc1)N1CCC2(CCCN(c3ncccn3)C2)CC1 | . | . | ? | . | -4%
Cc1cc(C)c2c(=O)cc(CSCC(=O)Nc3ccccc3Cl)[nH]c2c1 | . | . | -16% | . | -9%
COc1ccc(-c2noc(-c3ccc(N4CCCC4)c([N+](=O)[O-])c3)n2)cc1 | . | . | -22% | . | -21%
C/C1=C\CCC2C(/C=C(\C)CC1)OC(=O)C2CN1CCCCC1 (centres undefined) | . | ? | ? | 21µM* | 10µM*
COc1ccc(Cl)cc1NC(=O)CSc1nc2ccccc2nc1N1CCCCC1 | . | . | 21µM* | . | ?
CN(CCc1ccccc1)C1CCCN(S(=O)(=O)CC(F)(F)F)C1 (centres undefined) | ? | 0% | -23% | -1% | 14%
COc1cc(OC)cc(C(=O)Nc2cc(C)nn2-c2ccccc2)c1 | -17 | 11% | -20% | 1% | -29%
CCCCCNCc1ccc(Cl)cc1 | 6 | 0% | -13% | 3% | 17%
CCOc1ccc(OCc2ccc(C(=O)NC(C)C)o2)cc1 | 9 | 0% | ? | -4% | ?
COc1cccc(C(=O)Nc2ccccc2-c2nnc(-c3cccc(OC)c3)o2)c1 | . | . | 12µM* | . | 9.2µM*
Cc1cc(Br)ccc1NC(=O)CSc1nnc(CN2CCOCC2)n1C | -17 | 17% | -4% | 26% | 1%
CCN(CC)c1nc(N)nc(NS(=O)(=O)c2ccc(Cl)cc2)n1 | 5 | -4% | -16% | -7% | -10%
CCOC(=O)C1=CCN(S(=O)(=O)c2ccccc2Cl)C1c1cccc(F)c1 (centres undefined) | 87 | -21% | ? | -14% | ?
COc1cccc(CNC(=O)c2nn(-c3ccccc3Cl)nc2CO)c1 | . | . | -28% | . | ?
O=C(/C=C\c1cccs1)c1c(O)ccc2ccc(=O)oc12 | -83* | ? | ? | 23µM* | ?
COc1ccc(NC(=O)Nc2ccc3nccnc3c2)cc1 | -30 | -2% | 21µM* | -5% | 26µM*
COCCNC(=O)c1cc2c(c(-c3cccc(-c4cc5ccccc5o4)c3)n1)[C@H](CCO)N(S(=O)C(C)(C)C)C2 (some centres undefined) | -8 | ? | 23µM* | ? | ?
COC(=O)c1ccc(NC(=O)CN(c2cccc(C(F)(F)F)c2)S(C)(=O)=O)cc1 | . | . | 4.6µM* | . | 23µM*
CCCCN(CCCC)S(=O)(=O)c1ccc(NC(=O)c2c(-c3ccccc3)noc2C)cc1 | . | . | 29µM* | . | 21µM*
c1ccc2c(c1)Sc1cnccc1N2CC1CO1 (centres undefined) | -11 | 0% | 10µM* | -6% | 4.1µM*
COc1cc2oc3ccc(C#Cc4ccccn4)cc3c(=O)c2cc1OC | 0 | 11% | 23µM* | -1% | ?
COc1cc(/C=N/OCC(=O)NC2CCCCC2C)ccc1OCc1ccc(Cl)cc1 (centres undefined) | ? | -21% | 18µM* | ? | 18µM*
CC(=O)N1c2ccc(S(=O)(=O)N3CCC(C(=O)Nc4cccc(C(F)(F)F)c4)CC3)cc2CC1C (centres undefined) | -5 | -23% | ? | ? | 16µM*
CC1(C(=O)NS(=O)(=O)C2CC2)CCN(C(=O)c2c(F)cccc2F)C1 (centres undefined) | 19 | 20% | -1% | ? | 2%

Source: PubChem
